Measured values as given in PubChem BioAssay (NCI).
About 83,000 compounds went through this panel and 20% of them were active in at least one assay; those are over-represented in the sample as a whole.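 Percent growth is the endpoint: 0 to 100 indicates growth inhibition (40 means 60% inhibition), 0 means no net growth, and negative values indicate cell death.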 Unmarked numbers belong to inactive results. Calls of active or inactive are those of the source. Rule for the calls: active = growth percent below 10; inactive = the rest.

How the values were obtained:
Assay in all cases: NCI-60 one-dose screen, 48 h (100 = growth as untreated, 0 = no growth, -100 = all killed)
Conditions in all cases: 10 µM unless noted
HCT-15 colon = test system: HCT-15 colon
HT29 colon = test system: HT29 colon
SNB-19 CNS = test system: SNB-19 CNS
U251 CNS = test system: U251 CNS
PC-3 prostate = test system: PC-3 prostate
SK-MEL-5 melanoma = test system: SK-MEL-5 melanoma
UACC-62 melanoma = test system: UACC-62 melanoma
LOX IMVI melanoma = test system: LOX IMVI melanoma
SK-MEL-28 melanoma = test system: SK-MEL-28 melanoma

Structure (SMILES)	growth (HCT-15 colon)	growth (HT29 colon)	growth (SNB-19 CNS)	growth (U251 CNS)	growth (PC-3 prostate)	growth (SK-MEL-5 melanoma)	growth (UACC-62 melanoma)	growth (LOX IMVI melanoma)	growth (SK-MEL-28 melanoma)
Nc1nc(Nc2ccccc2SSc2ccccc2Nc2nc(N)nc(C(Cl)(Cl)Cl)n2)nc(C(Cl)(Cl)Cl)n1	41%	97.4%	70.2%	32.1%	44.3%	50.9%	70%	-24.3% (active)	89.2%
NS(=O)(=O)c1cc(C2(O)NC(=O)c3ccccc32)ccc1Cl (stereo not given)	104%	98.4%	104%	103%	91.7%	115%	103%	98.8%	116%
Clc1ccc2[nH]cc(-c3cncn3CCc3ccccc3)c2c1	51%	57.3%	71.1%	57.9%	46.7%	10.8%	57.4%	70%	69.8%
COc1ccc2c(c1)CC[C@@H]1[C@@H]2CC[C@]2(C)[C@@H](O)C(=O)C[C@@H]12	114%	105%	102%	102%	95.1%	107%	94.5%	94%	113%
CCN1CCN(c2nc(NNC(=O)Cc3ccccc3)nc(N3CCN(C(c4ccccc4)c4ccccc4)CC3)n2)CC1	22.9%	-7.32% (active)	84.2%	19.1%	63.7%	2.68% (active)	84.7%	-54.9% (active)	92.6%
C[C@H](C(=O)N[C@@H](Cc1ccc(-c2ccccc2)cc1)C(=O)NC1CC(C)(C)NC(C)(C)C1)c1ccc(-c2ccccc2)c(F)c1	-75% (active)	-61.2% (active)	-6.87% (active)	-71% (active)	-65.5% (active)	-93.1% (active)	-43.9% (active)	-85.3% (active)	-77.7% (active)
N#Cc1c(-c2ccccc2)cc(-c2ccccc2)n(CCCCC(=O)O)c1=O	71.3%	99.8%	96.1%	93.3%	93.1%	93.7%	80.6%	88.2%	89.5%
Cc1ccc(OCC(=O)Nc2ccc(Oc3ccccc3)cc2)c([N+](=O)[O-])n1	95.2%	95%	58.7%	85%	–	44.2%	60.9%	89.6%	111%
CC[n+]1c(/C=C/c2ccc(N3CCCC3)cc2)cccc1/C=C/c1ccc(N2CCCC2)cc1	-85.7% (active)	-82.9% (active)	-93.9% (active)	-89.6% (active)	-76.8% (active)	-87.6% (active)	-86% (active)	-76.5% (active)	-93.6% (active)
COc1cc(/C=N/NC(=O)c2ccc(C(F)(F)F)nc2Nc2ccc(Cl)cc2C)ccc1O	27.9%	45.2%	54.4%	33.8%	24.8%	-61.3% (active)	44.5%	33.7%	42.5%
COc1ccc2cc(-c3nc4ccccc4[nH]3)c(=O)oc2c1	94.2%	114%	98.3%	93.5%	87.5%	94.8%	83.6%	80.4%	103%
C=C(CN1CCc2c([nH]c3ccccc23)C1)c1ccc(C(=O)Nc2ccon2)cc1	104%	99.2%	74.4%	92%	73.8%	88%	80%	83.8%	97.8%
COc1ccc2nc(NC(=O)CN3CCn4c(nnc4C(F)(F)F)C3)sc2c1	93.3%	98.4%	90.5%	91.6%	98.6%	79.2%	83.9%	96.6%	102%
CCOC(=O)c1cc2oc(/C=C/c3cc(=O)c4cc(Cl)ccc4o3)cc2[nH]1	105%	96.6%	92.1%	92.5%	85.2%	68.2%	75.8%	101%	91.4%
